Screening data from PubChem.
The list is not random: actives were taken first. Their share in the collection is about 11%.
G9a block: inhibitors of human histone lysine methyltransferase G9a. G9a H3K9 monomethylation, AlphaScreen, 2 h. Potency, µM (highest dose often 102 µM), inactives show at the highest dose activity, negative = inhibition, most hits filed as inhibitors. 350,000 compounds, 8.8% hits. AID 504332; note: % is set by controls: 0 for no effect and ±100 for the full control effect; nearly all actives have a fitted effect of over 75% in size
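AlphaScreen detection with an anti-monomethyl H3K9 antibody quantified product after a 2 h room-temperature reaction containing 500 nM biotinylated H3K9 peptide, 20 µM SAM and 20 nM enzyme, which had been preincubated 15 min with compound.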
PLK1 PBD inh: inhibitors of human PLK1 polo-box domain binding; P53350; Potency, µM, for the others: max response, negative = inhibition, hits mostly inhibitors; Plk1 PBD binding of FITC phosphopeptide, fluorescence polarization; 360,000 compounds, 2.8% hits; note: series mostly up to about 57 µM; % is set by controls: 0 for no effect and ±100 for the full control effect; nearly all actives have a fitted effect of over 65% in size
Target sequence (P53350 whole entry, looked up, the tested form may be a part): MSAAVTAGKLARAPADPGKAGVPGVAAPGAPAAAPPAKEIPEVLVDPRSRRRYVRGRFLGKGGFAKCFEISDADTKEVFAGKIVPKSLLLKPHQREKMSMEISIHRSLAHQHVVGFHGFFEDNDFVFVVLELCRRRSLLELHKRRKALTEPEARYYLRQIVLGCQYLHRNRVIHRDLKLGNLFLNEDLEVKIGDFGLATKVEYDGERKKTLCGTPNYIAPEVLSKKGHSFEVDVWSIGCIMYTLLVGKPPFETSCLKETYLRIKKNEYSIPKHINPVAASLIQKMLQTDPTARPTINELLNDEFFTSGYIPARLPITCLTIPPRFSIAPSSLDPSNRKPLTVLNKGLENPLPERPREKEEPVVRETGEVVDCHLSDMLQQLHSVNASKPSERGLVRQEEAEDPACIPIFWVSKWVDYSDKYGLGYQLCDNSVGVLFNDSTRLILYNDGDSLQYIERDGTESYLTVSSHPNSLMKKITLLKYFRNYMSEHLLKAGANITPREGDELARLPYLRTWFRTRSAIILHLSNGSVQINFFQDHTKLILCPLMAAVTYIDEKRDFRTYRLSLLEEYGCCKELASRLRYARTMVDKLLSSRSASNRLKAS
BAZ2B block: inhibitors of human BAZ2B bromodomain. Q9UIF8. 360,000 compounds, 4.4% hits. AlphaScreen BAZ2B-H3K14Ac peptide displacement. Potency, µM (series often up to 114 µM), for inactives: top-dose activity change, negative = inhibition, actives largely listed as inhibitors; note: % is set by controls: 0 for no effect and ±100 for the full control effect; nearly all actives have a fitted effect of over 60% in size
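In this displacement format the biotinylated H3(5-23) peptide acetylated at Lys14 serves as ligand at 50 nM, with BAZ2B at 50 nM in PBS pH 7.4 containing 0.01% Tween-20. Donor and acceptor beads are 10 ug/mL final.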
VDR inhibitor: blocks the human vitamin D receptor | AID 504847 | Potency, µM, for inactives: max response, negative = inhibition, most hits filed as inhibitors | 400,000 compounds, 0.93% hits | VDR-SRC2-3 peptide fluorescence polarization, 2 h; note: % is set by controls: 0 for no effect and ±100 for the full control effect
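Measured by FP: displacement of SRC2-3 coactivator peptide from VDR by library compounds, following a two-hour ambient incubation.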
HP1b chromo inh: inhibitors of HP1-beta chromodomain binding to methylated histone tails; AlphaScreen HP1-beta / biotin-H3K9me3 peptide binding; AID 540317; 390,000 compounds, 0.56% hits; Potency, µM (series often up to 114 µM), without a hit: at the top dose activity change, negative = inhibition, most hits filed as inhibitors; note: nearly all actives have a fitted effect of over 70% in size
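Compound inhibition of the preformed complex between 50 nM HP1-beta and 50 nM biotinylated H3K9me3 peptide was read by AlphaScreen. Buffer was PBS pH 7.4 with 0.01% Tween-20. Incubations ran 30 min at room temperature, with 10 ug/mL donor/acceptor beads.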
JMJD2A Tudor: inhibitors of human JMJD2A Tudor domain. O75164. AlphaScreen JMJD2A-Tudor / H3K4me3 peptide binding. Potency, µM (highest dose often 114 µM), for the others: top-dose activity change, negative = inhibition, hits mostly inhibitors. 390,000 compounds, 4.4% hits. AID 504339; note: % is set by controls: 0 for no effect and ±100 for the full control effect; nearly all actives have a fitted effect of over 50% in size
* marks the source's active call; other numbers are inactive results; [ ] = another dose, or the depositor's remark. Calls come from the whole dose curve; as a rule, active = well fitted curve in the direction sought with a large enough effect; inconclusive = small, poorly fitted or top-dose-only effect, or another doubt; inactive = no such curve, though single readings can be large; an effect the other way counts as inactive or inconclusive. Potency is the fitted concentration of half-maximal effect.

O=S(=O)(Nc1ccc2cn[nH]c2c1)c1ccc(C(F)(F)F)cc1 was read as G9a block 17%[2.33 µM], PLK1 PBD inh 2%, BAZ2B block 4%, VDR inhibitor 17%, HP1b chromo inh 45% and JMJD2A Tudor -5%.
For COc1ccc(CNC(=O)CCNS(=O)(=O)c2ccc(Br)s2)cc1 the results were G9a block -13%, PLK1 PBD inh 30µM*, BAZ2B block 8%, VDR inhibitor -23%, HP1b chromo inh -2% and JMJD2A Tudor 79µM*.
`CCNc1nnc(SCC(=O)NC2CCCCCC2)s1` gave G9a block 3.5µM*, PLK1 PBD inh -13%, BAZ2B block 9%, VDR inhibitor -29%, HP1b chromo inh -1% and JMJD2A Tudor -8%.
CC(=O)N1c2ccc(S(=O)(=O)NCCC(=O)NCCc3ccc(Cl)cc3)cc2CC1C (stereo not given) was read as G9a block -2%, PLK1 PBD inh -1%, BAZ2B block -32%, VDR inhibitor -4%, HP1b chromo inh 44% and JMJD2A Tudor 1%.
Cc1[nH]c2ccccc2c1[C@H]1[C@@H](CC#N)C1(C)C was read as G9a block inconclusive, PLK1 PBD inh 30µM*, BAZ2B block inconclusive, VDR inhibitor -7%, HP1b chromo inh inconclusive and JMJD2A Tudor -24%[11.4 µM].
Screening COc1ccc(Cn2nnnc2C(c2ccc(N(C)C)cc2)N2CCC(C)CC2)cc1 (stereo not given) returned G9a block -121%[59 µM], PLK1 PBD inh 8%, BAZ2B block 28µM*, VDR inhibitor -1%, HP1b chromo inh -48% and JMJD2A Tudor 45µM*.
`CCCc1cnc2c(c1SCc1cccc(F)c1)c(=O)n(C)c(=O)n2C` gave G9a block inconclusive, BAZ2B block 0%, VDR inhibitor 6%, HP1b chromo inh 49% and JMJD2A Tudor 7%.
CC1CCN(C2(O)C(=O)Nc3ccc(Br)cc32)CC1 (stereo not given) was read as G9a block 4%, PLK1 PBD inh -9%, BAZ2B block -5%, VDR inhibitor -4%, HP1b chromo inh 4% and JMJD2A Tudor -9%.
CN(C)c1ccc2cc(S(=O)(=O)O)cc(O)c2c1 was read as PLK1 PBD inh inconclusive, VDR inhibitor 50µM*, HP1b chromo inh inconclusive and JMJD2A Tudor 50µM*.
CC(=O)NC1=NN(C(C)=O)C2(S1)C(=O)N(C(C)=O)c1ccc(C)cc12 (stereo not given) was read as G9a block -7%[59 µM], PLK1 PBD inh 27µM*, BAZ2B block -7%, VDR inhibitor inconclusive, HP1b chromo inh -16% and JMJD2A Tudor inconclusive.
For CCS(=O)(=O)c1nc(S(=O)(=O)c2ccc(Cl)cc2)c(NCc2ccccc2Cl)s1 the results were G9a block -3%[59 µM], BAZ2B block -2%, VDR inhibitor 3%, HP1b chromo inh 7% and JMJD2A Tudor -15%.
COC(=O)c1nc(N)sc1-c1ccc(OC)cc1 was read as G9a block 16%[59 µM], PLK1 PBD inh 1%, BAZ2B block -7%, VDR inhibitor -9%, HP1b chromo inh 38% and JMJD2A Tudor -12%.
For COc1ccc(S(=O)(=O)N2CCC(C(=O)NCCc3c[nH]c4ccccc34)CC2)cc1 the results were G9a block -12%, PLK1 PBD inh -2%, BAZ2B block -9%, VDR inhibitor -7%, HP1b chromo inh 4% and JMJD2A Tudor -33%.
For COc1cc(C(=S)N2CCOCC2)ccc1OS(=O)(=O)c1ccccc1[N+](=O)[O-] the results were G9a block 13µM*, PLK1 PBD inh 15µM*, BAZ2B block -6%, VDR inhibitor -20%, HP1b chromo inh inconclusive and JMJD2A Tudor inconclusive.
CCN(C(=O)Cn1nc(Cc2cccnc2)c2ccccc2c1=O)c1ccccc1F was read as G9a block -21%[59 µM], BAZ2B block -2%, VDR inhibitor -11%, HP1b chromo inh 46% and JMJD2A Tudor -18%.
`Cn1cnc([N+](=O)[O-])c1S(=O)(=O)Oc1ccc(Cl)cc1` gave PLK1 PBD inh inconclusive, VDR inhibitor 25µM*, HP1b chromo inh 18%[57 µM] and JMJD2A Tudor -12%.
COc1ccc(C(=O)c2cn(Cc3ccccc3F)c3ccc(F)cc3c2=O)cc1 was read as G9a block -9%[59 µM], BAZ2B block 79µM*, VDR inhibitor 0%, HP1b chromo inh 21% and JMJD2A Tudor -22%.
`O=C(CN1C(=O)CC(c2ccccc2)S(=O)(=O)c2ccccc21)N1CCCCC1` (stereo not given) gave G9a block -39%, PLK1 PBD inh -6%, VDR inhibitor 3%, HP1b chromo inh 36% and JMJD2A Tudor -6%.
`COc1ccc(CNC(=O)CCNS(=O)(=O)c2cc(Br)cnc2N)cc1` gave G9a block -4%, PLK1 PBD inh 3.4µM*, BAZ2B block -17%, VDR inhibitor inconclusive, HP1b chromo inh 24% and JMJD2A Tudor inconclusive.
Screening CCOc1ccc(C(=O)CCC(=O)Nc2ncccc2O)cc1 returned G9a block 1%[2.33 µM], PLK1 PBD inh -12%, BAZ2B block 56µM*, VDR inhibitor 2%, HP1b chromo inh 13% and JMJD2A Tudor -31%.
For Cc1ccc(C(=O)N(C)Cc2nc3ccccc3c(=O)[nH]2)cc1NC(=O)c1ccco1 the results were PLK1 PBD inh 0%, VDR inhibitor 15%, HP1b chromo inh 14% and JMJD2A Tudor -1%.
Cc1c(Cc2ccccc2)sc(/N=C/c2ccc3ccccc3c2)c1C(N)=O was read as G9a block 20µM*, PLK1 PBD inh inconclusive, BAZ2B block 8%, VDR inhibitor -22%, HP1b chromo inh 8% and JMJD2A Tudor inconclusive.
COc1ccc(CC(=O)NNC(=S)NC(=O)c2cccnc2)cc1 was read as PLK1 PBD inh inconclusive, BAZ2B block 11%, VDR inhibitor 2%, HP1b chromo inh 15% and JMJD2A Tudor 20µM*.
COC(=O)C1C(=O)C2=C(CC1C)NC(=O)CC2c1ccccc1 (stereo not given) was read as G9a block 19%[12.7 µM], PLK1 PBD inh 2%, BAZ2B block 11%, VDR inhibitor 4%, HP1b chromo inh 42% and JMJD2A Tudor -4%.
Screening CCN(CC)C(=O)CC(c1cc(OC)c(OC)c(OC)c1)c1c(OC)cc(OC)c2c(-c3ccccc3)cc(=O)oc12 (stereo not given) returned G9a block inconclusive, PLK1 PBD inh inconclusive, BAZ2B block 50µM*, VDR inhibitor -5%, HP1b chromo inh 0% and JMJD2A Tudor 56µM*.
